GoLoco inh red: qHTS Assay for Inhibitors of RGS12 GoLoco Motif Activity (Red Fluorophore); Guanine nucleotide-binding protein G(i) subunit alpha-1 (Homo sapiens), P63096; AID 880, 2007; Gai1:RGS12 GoLoco peptide FP, rhodamine, 10 min; 230,000 tested, 0.44% active; Potency, µM (titrated, usually from 61.6 µM), actives largely listed as inhibitors; active = well fitted inhibition curve with a large enough effect, not every such curve was filed as active; inactive = no such curve, though single readings can be large or run the other way; note: nearly all actives have a fitted effect of over 30% in size
Menin-MLL FL inh: qHTS Assay for Inhibitors Targeting the Menin-MLL Interaction in MLL Related Leukemias: Competition With Fluorescein Labeled MLL-derived Peptide. AID 1766, 2009. Fluorescence polarization, fluorescein-MLL peptide displacement from menin. FP activity change, % at 61.4 µM. 290,000 tested, under 10 active; active = well fitted curve in the direction sought with a large enough effect in the polarisation, not every such curve was filed as active; inconclusive = small, poorly fitted or top-dose-only effect, or effect the other way, or a change in a side signal; inactive = no such curve, though single readings can be large or run the other way; the % refers to the polarisation
MLL CXXC-DNA inh: qHTS Fluorescence Polarization Assay for Inhibitors of MLL CXXC domain - DNA interaction | Histone-lysine N-methyltransferase 2A (Homo sapiens), Q03164 | MLL-CXXC / FITC-HOXA9 DNA fluorescence polarization | Potency, µM (titrated, usually from 115 µM), hits mostly inhibitors | 290,000 tested, 0.037% active | AID 2662, 2010; active = well fitted inhibition curve with a large enough effect in the polarisation, with a control signal flat, not every such curve was filed as active; inconclusive = small, poorly fitted or top-dose-only effect, or effect the other way, or a change in a side signal; inactive = no such curve, though single readings can be large or run the other way; the % refers to the polarisation
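Fluorescence polarization: 7 uM MLL-CXXC (stock) preincubated 5 min with compounds, then 50 nM fluorescein-HOX-A9 DNA (stock) added; 30 min ambient. Buffer 50 mM Tris-HCl pH 7.5, 50 mM NaCl, 1 mM DTT, 0.05% BSA.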
Tb PFK block: qHTS Assay to Find Inhibitors of T. brucei phosphofructokinase; AID 485367, 2010; T. brucei PFK, ADP-Glo luminescence; Potency, µM (titrated, usually from 57.5 µM), actives largely listed as inhibitors; 330,000 tested, 0.17% active; ATP-dependent 6-phosphofructokinase (Trypanosoma brucei brucei), O15648; active = well fitted inhibition curve with a large enough effect; inconclusive = small, poorly fitted or top-dose-only effect, or effect the other way; note: nearly all actives have a fitted effect of over 60% in size
Target sequence (O15648 whole entry, looked up): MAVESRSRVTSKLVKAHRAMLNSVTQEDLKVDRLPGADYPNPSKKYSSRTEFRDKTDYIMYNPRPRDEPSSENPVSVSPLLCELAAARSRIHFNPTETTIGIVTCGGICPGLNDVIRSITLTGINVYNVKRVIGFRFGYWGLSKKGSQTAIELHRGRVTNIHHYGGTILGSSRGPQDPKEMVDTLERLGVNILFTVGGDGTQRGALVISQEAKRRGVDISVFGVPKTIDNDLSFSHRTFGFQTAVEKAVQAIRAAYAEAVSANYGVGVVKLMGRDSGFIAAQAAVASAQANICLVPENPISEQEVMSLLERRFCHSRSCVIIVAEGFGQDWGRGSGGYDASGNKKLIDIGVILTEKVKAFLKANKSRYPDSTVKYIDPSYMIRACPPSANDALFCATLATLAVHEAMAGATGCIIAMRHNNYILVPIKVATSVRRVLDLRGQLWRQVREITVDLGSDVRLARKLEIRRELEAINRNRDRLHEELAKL
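In TEA buffer at pH 8.0 with 5 mM MgCl2, enzyme (1.25 nM) converted F6P (0.5 mM) and ATP (0.1 mM) for 45 min at room temperature. ADP product was read by luciferase luminescence.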
Menin-MLL TR inh: qHTS Assay for Inhibitors Targeting the Menin-MLL Interaction in MLL Related Leukemias: Competition With Texas Red Labeled MLL-derived Mutant Peptide; O00255; Menin + Texas Red MLL mutant peptide, fluorescence polarization; Potency, µM (highest dose often 61.6 µM), usual class: inhibitors; 270,000 tested, 0.23% active; AID 1768, 2009; active = well fitted inhibition curve with a large enough effect in the polarisation, with a control signal flat, not every such curve was filed as active; inconclusive = small, poorly fitted or top-dose-only effect, or effect the other way, or a change in a side signal; inactive = no such curve, though single readings can be large or run the other way; the % refers to the polarisation
Of the large screens only hits and unclear results are named; the others gave an inactive call. Rows were chosen to be rich in hits. Some 0.43% of all compounds tested hit in one or more screens of this group.

ClC1=C(Cl)C(Cl)(Cl)C(Cl)=C1Cl	none (no result: Menin-MLL FL inh, MLL CXXC-DNA inh, Tb PFK block, Menin-MLL TR inh)
CCOP(=O)(OCC)/C(=N/OC(=O)c1ccccc1C)C(N)=O	none
C=CCN1c2ccccc2[C@]23C[C@@H](C(=O)OC)N(S(=O)(=O)CCCC)C2=NC(C(=O)OC)=C(C(=O)OC)[C@H]13	none (no result: MLL CXXC-DNA inh, Tb PFK block)
Cc1ccc(-c2ccc(CCC(=O)O)n2C(C)C)cc1	none
Cc1ccc(C(=S)NCS(=O)(=O)c2ccc(C)cc2)cc1	Tb PFK block 27µM (no result: Menin-MLL TR inh)
COc1cc(/C=N/NS(=O)(=O)c2ccc(C)c([N+](=O)[O-])c2)cc([N+](=O)[O-])c1O	Menin-MLL TR inh 25µM (no result: GoLoco inh red)
CCn1c(C)[n+](Cc2ccccc2)c2ccc(Cl)cc21	none
C(=C\c1ccccn1)/c1ccccn1	Menin-MLL TR inh 13µM
CCn1c(C)[n+](Cc2ccccc2)c2ccc(C(=O)OC)cc21	GoLoco inh red 1.3µM
CC(C)Nc1ccc(Nc2ccnc3cc4ccccc4cc23)cc1	MLL CXXC-DNA inh inconclusive (no result: Menin-MLL TR inh)
O=C1Nc2ccccc2C12OC1CCCCC1O2 (configuration not stated)	none
Cc1ccsc1/C=C/C1=Cc2c(sc(NC(=O)CSc3n[nH]c(N)n3)c2C#N)C(C)(C)C1	Menin-MLL FL inh inconclusive, Tb PFK block inconclusive, Menin-MLL TR inh inconclusive
CCCCn1cnc2c(c(-c3ccccc3)c(-c3ccccc3)n2Cc2ccco2)c1=N	none (no result: Menin-MLL TR inh)
NS(=O)(=O)c1nc(S(=O)(=O)O)c2[nH]cnc2n1	none (no result: Menin-MLL FL inh, MLL CXXC-DNA inh, Tb PFK block, Menin-MLL TR inh)
COC(=O)C1(C(=O)OC)CC2=CC(CC2=O)Cc2ccccc2[C@@H]1C[N+](=O)[O-] (some centres not stated)	GoLoco inh red 22µM (no result: MLL CXXC-DNA inh, Tb PFK block)
CC1C[N+](=C2C=C(N3CCOCC3)CC(C)(C)C2)CC(C)O1 (configuration not stated)	GoLoco inh red 25µM (no result: Menin-MLL TR inh)
CCC(C)c1cc([N+](=O)[O-])cc([N+](=O)[O-])c1OC(=O)OC(C)C (configuration not stated)	none (no result: GoLoco inh red, MLL CXXC-DNA inh, Tb PFK block)
CCCN(CCC)C1=CC(=[N+]2CCCC2)CC(C)(C)C1	GoLoco inh red 7.9µM
N=c1c2c(-c3ccccc3)c(-c3ccccc3)n(Cc3ccccc3)c2ncn1CCCn1ccnc1	Menin-MLL TR inh 22µM
CC(C)NCc1c(O)c(Br)cc2oc3c(c12)CCCC3	GoLoco inh red 5.6µM
CCCCCCCCCC[n+]1cccc2c3ccccc3ccc21	GoLoco inh red 10µM, Menin-MLL TR inh inconclusive
O=[N+]([O-])c1ccc(NCc2ccccc2)c2nonc12	GoLoco inh red 3.2µM, Menin-MLL FL inh inconclusive, MLL CXXC-DNA inh inconclusive, Menin-MLL TR inh inconclusive
O=C(CSc1nc2ccccc2s1)N1c2ccccc2Sc2ccc(Cl)cc21	Menin-MLL TR inh 20µM
COc1cccc2c1C(=N)c1c(O)c3c(c(O)c1C2=O)C[C@](O)(C(C)=O)C[C@@H]3O[C@H]1C[C@H](N)[C@@H](O)[C@H](C)O1	none (no result: Menin-MLL FL inh, MLL CXXC-DNA inh, Tb PFK block, Menin-MLL TR inh)
Cc1ccsc1/C=C\C1=NCCCN1C	none (no result: Tb PFK block)
CCCCC(CC)C/C=C1\CC(C(=O)OCC)Oc2ccccc21 (configuration not stated) (tested in a mixture with another compound)	none (no result: MLL CXXC-DNA inh, Tb PFK block)
Cc1cccc(NC(=O)CNC(=O)c2cccc(-n3cccc3)c2)c1C	Tb PFK block 21µM (no result: GoLoco inh red, Menin-MLL FL inh, MLL CXXC-DNA inh, Menin-MLL TR inh)
CCOCCOC(C)=O	GoLoco inh red 28µM (no result: Menin-MLL FL inh, MLL CXXC-DNA inh, Tb PFK block, Menin-MLL TR inh)
CCOc1cc(N2CCOCC2)c(OCC)cc1NC(=O)C(C)C	none (no result: Menin-MLL TR inh)
CC(C)n1c(=S)[nH]c2c1c(=O)[nH]c(=O)n2C	GoLoco inh red 10µM
Nc1[nH]c(=O)nc2c1ncn2[C@H]1O[C@@H](CO)[C@@H](O)[C@@H]1O	none (no result: Menin-MLL FL inh, MLL CXXC-DNA inh, Tb PFK block, Menin-MLL TR inh)
Cc1noc(C)c1-c1nc(Nc2ccc(F)cc2)c2ccccc2n1	GoLoco inh red 10µM, Menin-MLL TR inh inconclusive (no result: MLL CXXC-DNA inh, Tb PFK block)
O=C1CC(N(CCc2ccccc2)C(=S)Nc2cc(Cl)ccc2Cl)C(=O)N1c1c(Cl)cccc1Cl (configuration not stated)	Menin-MLL TR inh 10µM
Cc1cccc(C(=O)Nc2nnc(SCC(=O)Nc3ccc4c(c3)oc3ccccc34)s2)c1	GoLoco inh red 7.9µM, Menin-MLL TR inh inconclusive (no result: Menin-MLL FL inh)
O=[N+]([O-])c1ccc(S(=O)(=O)Cc2ccccc2)c2nonc12	none (no result: Menin-MLL FL inh, MLL CXXC-DNA inh, Tb PFK block, Menin-MLL TR inh)
CCOCCCNc1nc2c(C)cccn2c(=O)c1/C=C1\SC(=S)N(CC(C)C)C1=O	Menin-MLL FL inh inconclusive, MLL CXXC-DNA inh inconclusive, Menin-MLL TR inh inconclusive
C=CC(C)n1c(Br)nc2c1c(=O)[nH]c(=O)n2C (configuration not stated)	none
COc1ccc2[nH]c(C)c(CCNCc3cc(OC)c(OC)c(OC)c3)c2c1	Menin-MLL FL inh inconclusive
COc1ccc(CCNC(=O)C(=O)c2c[nH]c3ccccc23)cc1	none (no result: Menin-MLL FL inh, MLL CXXC-DNA inh, Tb PFK block, Menin-MLL TR inh)
CC(C(=O)O)N1C(=O)/C(=C/C=C/c2ccco2)SC1=S (configuration not stated)	Menin-MLL FL inh inconclusive, Tb PFK block 3µM, Menin-MLL TR inh inconclusive
CN(C)NC1=CC(=[N+]2CCCC2)CC(C)(C)C1	none
c1ccc(CCNc2ccnc3cc4ccccc4cc23)cc1	MLL CXXC-DNA inh inconclusive, Menin-MLL TR inh 22µM
COc1cccc2c1C(=O)c1c(O)c3c(c(O)c1C2=O)C[C@](O)(C(C)=O)C[C@H]3O[C@@H]1C[C@H](N)[C@H](O)[C@H](C)O1	GoLoco inh red 3.2µM, Menin-MLL FL inh inconclusive, Menin-MLL TR inh inconclusive (no result: MLL CXXC-DNA inh, Tb PFK block)
CCC(=O)NCCCC[C@H](NC(=O)OCc1ccccc1)C(=O)Nc1ccc2c(C)cc(=O)oc2c1	none (no result: GoLoco inh red, MLL CXXC-DNA inh, Tb PFK block)
